Results reported in the supplement of paper PMC8975748.
Counter-ions that a name gives are not always drawn.

Tested on: Saccharomyces cerevisiae BY4741 SeMeCo community
Experiment: z-score of subpopulation abundance vs DMSO median, subpopulation auxotrophic for UM; higher = larger share of this subpopulation than in DMSO controls
Conditions: 10 µM; 24 h; SM minimal medium; subpopulation (auxotrophy): UM
Description: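 Fluorescent four-plasmid SeMeCo (self-establishing metabolically cooperating S. cerevisiae BY4741 community; plasmids pH-mRuby2, pL-mWasabi, pU-eCFP, pM-TagRFP657) was grown 24 h in minimal SM medium with each Selleck FDA-approved drug at 10 µM in 384-well plates. Cells were fixed and imaged by high-content confocal microscopy. For each auxotrophic subpopulation (and the prototroph), a z-score gives the deviation from the DMSO vehicle-control population median.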

Row | SMILES | z-score of subpopulation abundance
1 | CCCCCCCCCCCCCCCC[n+]1ccccc1 [Cetylpyridinium Chloride] | 3.46
2 | Cn1cc(C2=C(c3cn(C4CCN(Cc5ccccn5)CC4)c4ccccc34)C(=O)NC2=O)c2ccccc21 | 0.73
3 | C=C(C)[C@H]1Cc2c(ccc3c2O[C@@H]2COc4cc(OC)c(OC)cc4[C@@H]2C3=O)O1 [Rotenone (Barbasco)] | 0.29
4 | C[N+]12CCC(CC1)C(OC(=O)C(O)(c1ccccc1)c1ccccc1)C2 (stereo not given) [Clidinium Bromide] | -0.38
5 | CCN(C)C(=O)Oc1cccc([C@H](C)N(C)C)c1 [Rivastigmine Tartrate] | -0.84
6 | C=CN1CCCC1=O.II [Povidone iodine] | 0.16
7 | C[N+](C)(C)CCCCCCCCCC[N+](C)(C)C [Decamethonium Bromide] | 0.35
8 | CCOC(=O)Nc1ccc(NCc2ccc(F)cc2)cc1N [Retigabine 2HCl] | -0.52
9 | COc1ccc2c3c([nH]c2c1)C(C)=NCC3 [Harmaline] | -9.37
10 | CC(=O)O[C@H]1C[C@@H]2CC[C@@H]3[C@H](CC[C@@]4(C)[C@H]3C[C@H]([N+]3(C)CCCCC3)[C@@H]4OC(C)=O)[C@@]2(C)C[C@@H]1[N+]1(C)CCCCC1 [Pancuronium dibromide] | -0.06
11 | CN(C)[C@@H]1C(=O)C(C(N)=O)=C(O)[C@@]2(O)C(=O)C3=C(O)c4c(O)cccc4[C@@](C)(O)[C@H]3C[C@@H]12 [Tetracycline HCl] | 0.64
12 | CC[C@H]1CN2CC[C@]3(C(=O)Nc4ccccc43)[C@@H]2C[C@@H]1/C(=C\OC)C(=O)OC [Rhynchophylline] | 1.19
13 | O=C(O[C@H]1C[C@H]2CC[C@@H](C1)[N+]21CCCC1)C(O)(c1ccccc1)c1ccccc1 [Trospium chloride] | -0.43
14 | N#Cc1nn(-c2c(Cl)cc(C(F)(F)F)cc2Cl)c(N)c1[S+]([O-])C(F)(F)F (stereo not given) [Fipronil] | -0.68
15 | Oc1cccc2cccnc12 [8-Hydroxyquinoline] | -1.16
16 | COc1cc2c(cc1OC)C1CC(=O)C(CC(C)C)CN1CC2 (stereo not given) [Tetrabenazine (Xenazine)] | -0.68
17 | NC(=O)CN1CCCC1=O [Piracetam] | 0.74
18 | CC[C@@]1(O)C(=O)OCc2c1cc1n(c2=O)Cc2cc3ccccc3nc2-1 [Camptothecin] | 0.1
19 | Cc1cc(O)ccc1Cl [Chlorocresol] | -0.48
20 | CNC1CC(N)C(O)C(OC2OC(CO)C(O)C3OC4(OC(C(N)CO)C(O)C(O)C4O)OC23)C1O (stereo not given) [Hygromycin B] | 0.06

Row | SMILES | z-score of subpopulation abundance
21 | COc1ccc(C(CN(C)C)C2(O)CCCCC2)cc1 (stereo not given) [Venlafaxine] | 0.35
22 | CC(C)=CCOc1c2occc2cc2ccc(=O)oc12 [Imperatorin] | 0.52
23 | COc1ccc2[nH]cc(CCN)c2c1 [5-Methoxytryptamine] | 1.16
24 | COc1ccc(C(CN(C)C)C2(O)CCCCC2)cc1 (stereo not given) [Venlafaxine HCl] | 0.66
25 | C[C@@H]1CC[C@H]2[C@@H](C)C(=O)O[C@@H]3O[C@@]4(C)CC[C@@H]1[C@]32OO4 [Artemisinin] | -0.66
26 | O=c1cccc2n1C[C@@H]1CNC[C@H]2C1 [Cytisine] | -0.6
27 | C[C@@H]1O[C@@H](O[C@H]2C[C@@H](O)[C@]3(CO)[C@H]4[C@H](O)C[C@]5(C)[C@@H](C6=CC(=O)OC6)CC[C@]5(O)[C@@H]4CC[C@]3(O)C2)[C@H](O)[C@H](O)[C@H]1O [Ouabain] | 0.06
28 | CN1[C@@H]2C[C@@H](OC(=O)[C@H](CO)c3ccccc3)C[C@H]1[C@@H]1O[C@@H]12 [Scopolamine HBr] | -0.95
29 | CC(=O)OCC1=C(C(=O)O)N2C(=O)C(N)C2SC1 (stereo not given) [7-Aminocephalosporanic acid] | 0
30 | CN(C)C(=O)Oc1ccc[n+](C)c1 [Pyridostigmine Bromide] | 0.25
31 | C[N+]1(C)[C@@H]2C[C@@H](OC(=O)[C@H](CO)c3ccccc3)C[C@H]1[C@@H]1O[C@@H]12 [Methscopolamine] | 1.32
32 | CN(C)[C@@H]1C(=O)C(C(N)=O)=C(O)[C@@]2(O)C(=O)C3=C(O)c4c(O)cccc4[C@@](C)(O)[C@H]3[C@H](O)[C@@H]12 [Oxytetracycline Dihydrate] | -0.39
33 | C#C[C@]1(O)C=C[C@H]2[C@@H]3CCC4=CC(=O)CC[C@@H]4[C@H]3CC[C@@]21CC [Gestodene] | -1.14
34 | CN(C)[C@@H]1C(=O)C(C(N)=O)=C(O)[C@@]2(O)C(=O)C3=C(O)c4c(O)ccc(Cl)c4[C@@](C)(O)[C@H]3C[C@@H]12 [Chlortetracycline HCl] | -0.66
35 | CN1c2ccccc2C(NCCCCCCC(=O)O)c2ccc(Cl)cc2S1(=O)=O (stereo not given) [Tianeptine sodium] | 0.21
36 | Oc1cc(Cl)ccc1Oc1ccc(Cl)cc1Cl [Triclosan] | -2.84
37 | C[C@H]1O[C@H](O[C@H]2[C@H](O)[C@@H](O)[C@@H](O)[C@H](O)[C@@H]2O)[C@@H](N)C[C@@H]1NC(=N)C(=O)O [Kasugamycin hydrochloride] | -0.17
38 | CN1C(=O)COc2c(C(=O)NC3CN4CCC3CC4)cc(Cl)cc21 (stereo not given) [Azasetron HCl] | 0.66
39 | CN[C@@H]1[C@@H](O)[C@@H](O[C@@H]2[C@@H](O)[C@H](O[C@H]3O[C@H](CN)CC[C@H]3N)[C@@H](N)C[C@H]2N)OC[C@]1(C)O.CN[C@@H]1[C@@H](O)[C@@H](O[C@@H]2[C@@H](O)[C@H](O[C@H]3O[C@H]([C@@H](C)N)CC[C@H]3N)[C@@H](N)C[C@H]2N)OC[C@]1(C)O.CN[C@@H]1[C@@H](O)[C@@H](O[C@@H]2[C@@H](O)[C@H](O[C@H]3O[C@H]([C@@H](C)NC)CC[C@H]3N)[C@@H](N)C[C@H]2N)OC[C@]1(C)O [Gentamicin Sulfate] | -0.75
40 | CN1[C@@H]2C[C@@H](OC(=O)[C@H](CO)c3ccccc3)C[C@H]1[C@@H]1O[C@@H]12 [Scopolamine HBr trihydrate] | -0.11
